Test results from the OligoGym collection.

Biological target: MCM6
Experiment: pooled miR-30 sensor sort-seq; sequence = guide strand
Conditions: shRNA
Further: reference of the scale not given here.

Sequence | sensor-assay potency score (higher = more potent)
TAGAACATGATCATAGTGTGTG | 0.881
ATATCTTCTGATATCATCGAGG | -0.536
ATGAATAGCAACTTGATCCCGC | 0.187
TAGATTTTTATCTTGACTCATC | -0.898
TTGATTTATTCAGTAACCGGAA | -0.345
TTTGGTTCCAACTTCACTGGGA | 1.01
TTGATCTAGATTGACATCAGGT | 0.643
TATCTCTGATTCGATTTCCTTC | -0.514
TACAACACACACCATTATCAGC | -1.14
TTACACATGAAAACAAAGGTAT | -0.0386
TTGATTTATGTCTTCATTGTAG | -0.457

Biological target: MED17
Experiment: as above
Conditions: shRNA

Sequence | sensor-assay potency score (higher = more potent)
TTTACATAAGAGAACATTCTGT | -0.192
TCTATGTACAACTCGAATCTGC | -0.242
TTCTGTAGCTCAGATCTCCGAG | 0.121
TTTATGAAACTCTCTAATCAGT | -0.898
TTCAGGTATCTTTTTATCCAGA | -0.5
TATCTTTTTATCCAGATCGAGA | -1.18
TACACTAGGTGTCTCAACTGGT | 0.232
TATTACTGCACAGTCATCTTAC | -0.307
TTATCTTGTAAAACATCACTTT | -0.0835
TATTATTTTACATCTTGTCATA | -1.34
TTGCTGAACTGCATGTACCTGG | 0.418
TTTTATTCCACTGAACTTCTTT | 0.579

Biological target: MED28
Experiment: as above
Conditions: shRNA

Sequence | sensor-assay potency score (higher = more potent)
TCGAATTTCTTCCTGATCGGTG | -0.612
TAACTTGCTCTGGTTTCTGGAC | -0.587
TCGTCCACCAAAGTACTGCTGG | -0.123
TAAGAAAAAACATTCTGTCTGT | 0.366
TGTCTGTCTTGCAATATCCAGA | -0.689
TAGTTCTGACACATCCTCTTTG | -0.787
TTAGTTCTGACACATCCTCTTT | -0.943
TAAAATGAACTCATTATCTGGC | 0.719
TTTGTAAGAAAAAACATTCTGT | 0.226
TTCGAATTTCTTCCTGATCGGT | -0.329
TTCCGCTGTAATTCATTCCTTA | 0.0365

Biological target: MED31
Experiment: as above
Conditions: shRNA

Sequence | sensor-assay potency score (higher = more potent)
TAAATTTCGCACACTGAGCATT | -1.04
TATTGGAGCAGCTCTAACATGT | -0.528
TCGATTTCCAGCATCATCTGTC | 0.22
TTGTCTTTGAAGTAACCTCTTT | -0.371
TCCAACTCCAACTGAAACCGAA | -1.04
TTTTTTGTCTTCACTGTACAAA | -0.668
